This excerpt belongs to a sample that is enriched for hits.
IDE exosite FP – exo-site inhibitors of human insulin-degrading enzyme. P14735. purified IDE, FL-6b probe fluorescence polarization; hits give low values. z-score at 20 µM. actives 6.3% (n = 17,000). AID 1259349;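 active = z-score of -3 or lower, meaning strong loss of probe binding signal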;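 note: His-tagged human IDE residues 42-1019 made in E. coli with 30 nM FL-6b probe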
Numbers without * were called inactive; ! = a repeat was not active.

SMILES | IDE exosite FP
O=C(c1ccc2c(c1)OCO2)N1CC(=O)N2[C@H](CO)[C@@H](c3ccc(-c4ccccc4)cc3)[C@H]2C1 | 0.435
Cc1ccccc1-c1ccc(C2[C@@H]3CN(Cc4ccc5c(c4)OCO5)C[C@H]2N3)cc1 (stereo not given in full) | -4.3*!
COCC(=O)N1CC(=O)N2[C@H](CO)[C@H](c3ccc(C#Cc4cccc(OC)c4)cc3)[C@H]2C1 | -6.59*
CC=Cc1ccc2n(c1=O)C[C@@H]1[C@@H](CO)[C@H](C(=O)NCc3ccccc3Cl)N(S(C)(=O)=O)[C@H]21 (mixture of isomers) | 0.924
O=C(Nc1ccc(F)cc1)N1CC(=O)N2[C@H](C1)[C@H](c1ccc(C#Cc3ccccc3)cc1)[C@@H]2CO | 0.559
O=C(Nc1ccccc1F)N1CC(=O)N2[C@@H](CO)[C@H](c3ccc(C#Cc4ccccc4)cc3)[C@@H]2C1 | -8.86*
COc1ccc(NC(=O)Nc2ccc3c(c2)[C@@H]2C[C@@H](CC(=O)NCC(F)(F)F)O[C@@H](CO)[C@@H]2O3)cc1 | 0.121
CN1C(=O)c2cc(NC(=O)Nc3ccccc3Cl)ccc2OC[C@@H]2O[C@@H](CC(=O)NCCCN3CCOCC3)CC[C@@H]21 | -5.06*
COCC(=O)Nc1ccc2c(c1)C(=O)N(C)[C@@H]1CC[C@@H](CC(=O)NCCCN(C)C)O[C@H]1CO2 | 0.712
COCC(=O)N1CC2(C1)CN(Cc1cccc(F)c1)[C@H](CO)c1c2c2ccc(OC)cc2n1C | -2.47
CO[C@H](CN(C)CC1CCOCC1)[C@@H](C)CN(C(=O)Nc1ccc(F)cc1)[C@@H](C)CO | 1.52
O=C(Nc1ccccc1F)N1CCCCN2[C@H](CO)[C@@H](c3ccc(C#Cc4cccnc4)cc3)[C@@H]2C1 | -1.82
Cc1cccc(-c2ccc(C3[C@@H]4CN(Cc5ccccc5)C[C@H]3N4)cc2)c1 (stereo not given in full) | -5.1*
CCC(=O)N1[C@H](CN(C)C(C)=O)[C@H](c2ccc(C3=CCCC3)cc2)[C@@H]1CO | 0.733
CCC(=O)N1[C@H](CN(C)C(C)=O)[C@@H](c2ccc(C3=CCCC3)cc2)[C@@H]1CO | 2.54
CCCNC(=O)N1[C@H](C#N)[C@H](c2ccccc2-c2cccc(C)c2)[C@@H]1CO | 0.52
CCC(=O)N1CC(=O)N2[C@H](CO)[C@H](c3ccc(C#CCc4ccccc4)cc3)[C@@H]2C1 | -5.83*
O=S(=O)(Cc1ccccc1)N1C[C@@H]2N[C@H](C1)C2c1ccc(-c2ccccc2)cc1 (stereo not given in full) | -0.518
Cc1ccc(-c2ccc([C@@H]3[C@H](CO)N4CCCCN(Cc5ccccn5)C[C@@H]34)cc2)cc1 | -0.863
N#C[C@@H]1[C@@H](c2ccccc2)[C@H](CO)N1S(=O)(=O)Cc1ccccc1 | 4.55
CN(C)C(=O)c1ccc(-c2ccc(C3[C@@H]4CN(C(=O)C5CC5)C[C@H]3N4)cc2)cc1 (stereo not given in full) | 1.38
CN1C(=O)c2cc(NC(=O)Nc3ccccc3Cl)ccc2OC[C@@H]2O[C@H](CC(=O)O)CC[C@@H]21 | -0.562
COc1ccc2c3c([nH]c2c1)[C@H](CO)NCC31CCN(C(=O)Nc2ccccc2F)CC1 | 0.358
O=C(c1ccccn1)N1CC(=O)N2[C@@H](CO)[C@@H](c3ccc(C#CC4CCCC4)cc3)[C@@H]2C1 | 2.28
O=S(=O)(c1ccccc1)N1CCCCN2[C@H](CO)[C@H](c3ccc(C#Cc4ccccc4)cc3)[C@@H]2C1 | 3.68
SMILES | IDE exosite FP
O=C(c1cccc(F)c1)N1CC(=O)N2[C@H](CO)[C@H](c3ccc(-c4cccnc4)cc3)[C@@H]2C1 | 3.11
O=C(Cc1ccccn1)N1CC2(C1)[C@@H](c1ccccc1)[C@H](CO)N2C(=O)c1ccncc1 | -3.56*
CCCC(=O)Nc1ccc2c(c1)C(=O)N(C)[C@H]1CC[C@H](CC(=O)N3CCCCC3)O[C@@H]1CO2 | 0.534
COc1ccc2c3c([nH]c2c1)[C@H](CO)N(C(=O)Nc1ccc(F)cc1)CC31CN(Cc2cc(-c3ccccc3)on2)C1 | 0.0327
O=C(c1ccccc1)N1CC(=O)N2[C@H](CO)[C@@H](c3ccc(C#CCC4CCCC4)cc3)[C@@H]2C1 | 3.36
CS(=O)(=O)N1CCCCN2[C@@H](CO)[C@H](c3ccc(C#Cc4ccccn4)cc3)[C@@H]2C1 | -3.9*
COc1cccc(-c2cccc(-c3nc(C(=O)O)cc4c3[C@@H](CCO)N(S(=O)C(C)(C)C)C4)c2)c1 (stereo not given in full) | 1.54
COc1ccccc1NC(=O)N1CC(=O)N2[C@H](C1)[C@@H](c1ccc(C#CC(C)C)cc1)[C@@H]2CO | -1.12
O=C(c1cccc(F)c1)N1CCCCN2[C@H](CO)[C@H](c3ccc(/C=C/c4ccccc4)cc3)[C@@H]2C1 | -1.37
CCN(C[C@H]1[C@H](c2ccccc2)[C@@H](CO)N1S(C)(=O)=O)C(=O)C1CCCC1 | -0.464
COc1cccc(-c2ccc([C@H]3[C@@H](CO)N4CCCCN(S(=O)(=O)c5cccs5)C[C@H]34)cc2)c1 | 0.914
N#C[C@H]1[C@@H](c2ccccc2-c2cccc(F)c2)[C@H](CO)N1C(=O)CN1CCOCC1 | 0.748
O=C1CN(Cc2ccc(F)cc2)C[C@@H]2[C@H](c3ccc(Br)cc3)[C@@H](CO)N12 | 3.77
O=C(Nc1ccccc1F)N[C@@H]1CC[C@@H](CCNC(=O)C2CC2)O[C@@H]1CO | 0.348
COCC(=O)NC[C@H]1[C@H](c2ccc(C3=CCCC3)cc2)[C@H](CO)N1C(C)=O | 4.8
O=C1CN(S(=O)(=O)Cc2ccccc2)C[C@H]2[C@@H](c3ccc(C#CC4CC4)cc3)[C@H](CO)N12 | 0.851
Fc1ccccc1-c1ccc(C2[C@@H]3CN(Cc4ccccc4)C[C@H]2N3)cc1 (stereo not given in full) | 2.34
C[C@@H]1CN([C@@H](C)CO)C(=O)c2ccccc2-c2ccccc2CO[C@H]1CN(C)C(=O)Nc1cccc(Cl)c1Cl | 0.0803
COc1cccc(-c2ccc([C@H]3[C@@H](CO)N4CCCCN(Cc5cncnc5)C[C@H]34)cc2)c1 | -6.61*
COc1cccc(-c2ccc([C@H]3[C@@H](CO)N4CCCCN(C(=O)c5ccc6c(c5)OCO6)C[C@H]34)cc2)c1 | -2.66
O=C(c1ccc(F)cc1)N1CC(=O)N2[C@H](C1)[C@@H](c1ccc(-c3ccccc3F)cc1)[C@@H]2CO | 3.86
CC[C@H]1C/C=C\C[C@@H](c2ccc(OC)cc2OC)NC(=O)[C@H](C)CC(=O)N1 | 0.932
CCCC#Cc1ccc([C@H]2[C@@H](CO)N(S(=O)(=O)c3cccc(F)c3)[C@H]2C#N)cc1 | 5.47
CCS(=O)(=O)N1CCC2(CC1)CN(C(=O)c1cccc(F)c1)[C@H](CO)c1c2c2ccc(OC)cc2n1C | 0.658
CCC(=O)N1CCCCN2[C@H](CO)[C@H](c3ccc(C#Cc4ccccc4)cc3)[C@@H]2C1 | -8.85*
SMILES | IDE exosite FP
C/C=C/c1ccc([C@H]2[C@@H](CNC(C)=O)N(C(=O)Cc3ccncc3)[C@H]2CO)cc1 | 0.513
COc1ccccc1-c1ccc([C@H]2[C@H](CO)N3CCCCN(C(=O)NC4CCCC4)C[C@@H]23)cc1 | -12.3*
CCS(=O)(=O)N1CC(=O)N2[C@H](CO)[C@@H](c3ccc(C#CCC(C)C)cc3)[C@@H]2C1 | 1.16
O=S(=O)(c1ccccc1F)N1CCCCN2[C@@H](CO)[C@H](c3ccc(-c4cccnc4)cc3)[C@@H]2C1 | 2.16
CO[C@H]1CN(C)C(=O)c2ccc(NC(=O)Nc3ccccc3)cc2OC[C@@H](C)N(C(=O)CC2CC2)C[C@H]1C | 0.522
Cc1ccccc1-c1ccc([C@@H]2[C@@H](CO)N3CCCCN(C(=O)Nc4cccc(F)c4)C[C@@H]23)cc1 | -1.53
